# Laboratory results from ChEMBL document CHEMBL3988442, “University of Dundee, Small-Polar-MMV Screening Library” (2021).
# The campaign covered roughly 53,000 compounds. About 900 (1.7%) showed an effect of 50% or more. The list comes from a sample in which strong results are over-represented; it also holds similar structures and randomly drawn compounds.
# Tested on: Mycobacterium tuberculosis
# Assay: Cornell - Phenotypic assay to identify agents that inhibit growth of Mycobacterium tuberculosis
# Assay type: functional
# Set-up: scale not given: direction of the effect not stated beside the values
# Conditions: 10 mM as filed; unlikely as a test dose
row,SMILES,Percent Effect
1,CN(CCCc1cnn(C)c1)Cc1cc2n(n1)CCCN(C)C2,2.304%
2,Cc1noc(NC(=O)c2ccc(Br)o2)n1,16.32%
3,N#Cc1ccc(S(=O)(=O)N2CC(CC(=O)O)c3ccccc32)cc1 (configuration not stated),19.47%
4,Cc1cc(N2CCC(O)(CN(C)C(=O)CCN)CC2)c2cnccc2n1,43.24%
5,CCc1cnc(CN(C)C2CCN(Cc3nnc(C4CC4)n3C)C2)o1 (configuration not stated),31.65%
6,COCC1COCCC12CCN(C(=O)COc1ccccc1C)CC2 (configuration not stated),-10.81%
7,NC(=O)C1CN(C(=O)Nc2cc(Cl)cc(Cl)c2)CCO1 (configuration not stated),103.4%
8,CCCc1nnc(N2CCN(c3ccccc3Cl)CC2)o1,51.83%
9,COc1cccc(S(=O)(=O)N2CCOC(C)(C(N)=O)C2)c1 (configuration not stated),8.35%
10,CCN(CC)c1nc(Nc2cccc(C(=O)O)c2)nc2ccccc12,-13.69%
11,COCCN1CCCC(c2ncc(C(=O)N3CCOCC3)c(C)n2)C1 (configuration not stated),-5.414%
12,Fc1ccccc1CN1CCCN(c2ccc3cc[nH]c3n2)CC1,55.73%
13,OCCN1CCC(c2csc(Nc3cnccn3)n2)CC1,-21.31%
14,O=C(Nc1cccc(F)c1)NC1CCN(Cc2ccncc2)CC1,26.05%
15,COCCN1CCC(CNC(=O)C2(c3ccc(Br)cc3)CCCC2)C1 (configuration not stated),15.91%
16,Cc1nc(C)n(CCC(=O)NCC2CCCOC2)n1 (configuration not stated),20.26%
17,O=C(O)C(F)(F)F.O=C1CC2(CCN(Cc3ccccn3)C2)CN1c1cncnc1 (configuration not stated),17.37%
18,COc1ccccc1C1CCN(C(=O)CN2C(=O)OC(C)(C)C2=O)CC1,53.49%
19,CCC(CN1CCCC1)n1cncc1-c1cnn(-c2ccc(F)cc2)c1.Cl (configuration not stated),20.09%
20,Cc1nc(N)cc(N2CCCC(COc3cccc(F)c3)C2)n1 (configuration not stated),43.67%
21,Fc1ccc([C@@H]2COC[C@H]2NCc2cccc(F)c2)cc1.O=C(O)CC(O)(CC(=O)O)C(=O)O,12.54%
22,Cc1ccc(OCCC(=O)N2CCN(c3cnccn3)CC2)cc1C,39.73%
23,CC(=O)N1CCN(Cc2ccc(OCc3nccn3C)cc2)CC1,-16.77%

row,SMILES,Percent Effect
1,C=Cn1ncc(CN2C[C@@H]3CCCN3C[C@@H]2CCSC)c1C,-11.11%
2,CN1CC2(CCCN(Cc3cccc(CCN)c3)C2)OC1=O (configuration not stated),4.729%
3,CC(Cc1ccco1)NS(=O)(=O)N1CCCCCC1 (configuration not stated),68.78%
4,COc1cccc(N2CCC(CNCc3cccc(C#N)c3)C2)c1 (configuration not stated),63.04%
5,O=C(O)C(F)(F)F.c1cnc(N2CCO[C@H]3[C@H](OCC4CCOCC4)CC[C@@H]32)nc1,-2.783%
6,COc1ccc(NC(=O)Cn2nc(C)c(C)cc2=O)cc1Cl,14.09%
7,CCCS(=O)(=O)N1CCN(Cc2ccco2)CC1.O=C(O)C(=O)O,-8.655%
8,O=c1[nH]cc(N2CCCCC2)c(=O)[nH]1,4.601%
9,N#Cc1cccc(S(=O)(=O)N2CCCCC2C(N)=O)c1 (configuration not stated),15.32%
10,Cc1ccc(CN2CCc3onc(C(=O)NCCN(C)C)c3C2)o1.O=C(O)C(F)(F)F.O=C(O)C(F)(F)F,6.093%
11,CC(C)Nc1ncnc2c1CCN(C(=O)c1ccncc1F)CC2.O=C(O)C(F)(F)F,-9.598%
12,O=C1NCc2ccc(NC(=O)C3CCCN3c3nccs3)cc21 (configuration not stated),10.34%
13,O=C(NC1CC1)N1C[C@H]2CN(Cc3cccc(F)c3)C(=O)[C@H]2C1,-1.024%
14,CC(C)Oc1cccc(C(O)CNC(=O)Nc2cccs2)c1 (configuration not stated),105%
15,CCCC(=O)N1CCOC2(COCCN(CC(=O)NC)C2)C1.O=C(O)C(F)(F)F (configuration not stated),6.771%
16,O=C(c1nnn(-c2ccc(C(F)(F)F)cc2)n1)N1CC(O)C1,30.38%
17,CCc1ccc(O)c(C(=O)N2CCN(CC(=O)N(CC)CC)CC2)c1,-14.81%
18,CC(Oc1ccccc1C(F)(F)F)C(=O)NS(=O)(=O)C(C)C (configuration not stated),54.22%
19,O=S(=O)(c1ccc(F)c(F)c1)n1cc(Cl)cn1,-7.033%
20,Cc1nnc(C2CCN(c3ccc(F)cc3)CC2)o1,0.33%
21,Cc1c(-c2nc3cc(S(=O)(=O)N4CCCC4)ccc3n2C)cnn1C,-4.812%
22,Cc1nc(C)n(CC2CCCN(CCOc3ccccc3F)C2)n1 (configuration not stated),-21.82%
23,CCCN(CC1CC1)C(=O)Nc1ccc(N2CCSCC2)cc1C,108.2%

row,SMILES,Percent Effect
1,O=C(O)C(F)(F)F.O=C(O)C(F)(F)F.c1ccc(OC[C@]23COC[C@H]2CN(c2ncccn2)C3)nc1,24.67%
2,CC(c1nccs1)N(C)S(=O)(=O)NCc1ccccc1 (configuration not stated),-14.93%
3,Cc1nnc(C2CCN(C(=O)c3ccc(-n4cccc4)cc3)CC2)s1,34.12%
4,CC(=O)Nc1ccc(Oc2cc(C)nc(C3CCCNC3)c2)cc1.Cl (configuration not stated),31.88%
5,CNS(=O)(=O)c1cccc(S(=O)(=O)Nc2ncc(C)s2)c1,51.19%
6,COC(=O)c1ccc2c(-c3ccnc(NCCO)n3)c[nH]c2c1,-4.775%
7,Cc1ccc(CC(=O)NC(C)C(=O)N2CCS(=O)(=O)CC2)s1 (configuration not stated),63.58%
8,O=C(NC1CCN(CC2CC2)C1)N1CCC(OC2CCCCC2)CC1 (configuration not stated),28.71%
9,O=C(O)c1cc(/C=C/c2ccccc2)ncn1,65.58%
10,CC(=O)N1CCC1c1nc(-c2ccc(C)s2)no1 (configuration not stated),7.935%
11,CCCNC(=O)Nc1ccc2c(c1)N(S(=O)(=O)CC)CC2,11.66%
12,CCn1nc(C)c2nc(C)nc(NC3CCCC3)c21,42.26%
13,CC(C)NC(=O)[C@@H]1CN(C(=O)C2CC2)C[C@]12Cc1ccccc1C(=O)N2,41.43%
14,Cn1cccc1C(=O)N1CC2(CCN(C(=O)c3cccnc3)C2)C1.O=C(O)C(F)(F)F,-3.792%
15,CNc1cc(CCNC(=O)c2cccnc2)nc(-c2ccncc2)n1,-1.38%
16,O=C(CN1CCc2sccc2C1)Nc1ccnc2ccnn12,105.2%
17,CN1CCOC(CN(C(=O)CCc2cnn(C)c2)c2nccs2)C1 (configuration not stated),-11.48%
18,Cc1nc(C)n(CC2CCCN(Cc3ccc4c(c3)OCCO4)C2)n1 (configuration not stated),7.597%
19,COc1cccc2c1OCC(CNc1cc(N)nc(SC)n1)C2 (configuration not stated),106%
20,NC(=O)C(NC(=O)COC1CCCC1)c1ccccc1 (configuration not stated),21.89%
21,COCCN(C)C(C(=O)O)c1ccc2ccccc2c1 (configuration not stated),-16.36%
